Compound activity: PubChem BioAssay, National Center for Advancing Translational Sciences (NCATS)
Most compounds without a hit are left out; they make up all but 21% or so of the library.
Pf growth 96h: P. falciparum growth inhibition at 96 hour, primary screen for plastid delayed-death inhibitors | 320,000 compounds, 6.9% hits | Potency, µM (top dose mostly 28.7 µM), without a hit: top-dose activity change, negative = inhibition, hits mostly inhibitors | AID 504834 | P. falciparum luciferase reporter growth, 96 h; note: potency is the fitted concentration of half-maximal effect; % is set by controls: 0 for no effect and ±100 for the full control effect
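Parasite growth measured via integrated firefly luciferase reporter in P. falciparum. Infected erythrocytes at 2% hematocrit, 0.05% parasitemia final were treated 96 hours at 37 C under 5% CO2, and luminescence was read.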
Pf growth 48h: inhibits P. falciparum growth in the first generation, 48 h. Potency, µM (highest dose often 28.7 µM), for the others: top-dose activity change, negative = inhibition, hits mostly inhibitors. 310,000 compounds, 5.9% hits. AID 504832. P. falciparum luciferase growth in erythrocytes, 48 h; note: potency is the fitted concentration of half-maximal effect; % is set by controls: 0 for no effect and ±100 for the full control effect
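Parasite viability was followed by luminescence of a genomically integrated firefly luciferase. Cultures held 0.1% parasitemia at 2% hematocrit (final), incubated under 5% CO2 at 37 C.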
NS1 function inh: blocks influenza NS1 protein function. Potency, µM (top dose mostly 46.1 µM), for inactives: top-dose activity, positive = more growth. 270,000 compounds, 0.4% hits; calls by dose curve; note: potency is the fitted concentration of half-maximal effect; actives are rising curves; nearly all actives have a fitted effect of over 50% in size
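Compounds were scored for reversing the slow growth caused by influenza A NS1 in S. cerevisiae, measured by optical density at 600 nm. Assay medium contained 2% galactose at pH 6.0; NS1-free yeast of the same strain were the positive control.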
CHX counter: counter-screen for Shiga toxin inhibitors: cycloheximide protein synthesis inhibition; max response, %; cell reporter, cycloheximide protein synthesis inhibition counterscreen; 300,000 compounds, 12% hits; AID 2314; in the data active = max response mostly above about 13%, no sharp cut-off; inactive = mostly below about 14%; note: read at 38.3 µM for the half of the compounds with a filed dose; 0% is about no effect
Shiga inhibitor: inhibitors of Shiga toxin in Vero cells; Vero cells, Shiga toxin protein synthesis inhibition reporter; inhibition, % at 38.7 µM; 290,000 compounds, 9.2% hits; AID 2315; in the data active = inhibition mostly above about 28%, no sharp cut-off; inactive = mostly below about 43%; note: 0% is about no effect
* marks the source's active call; other numbers are inactive results; i = inactive; ? = inconclusive; nt = not tested or not shown. Unless noted, calls come from the whole dose curve; as a rule, active = well fitted inhibition curve with a large enough effect; inconclusive = small, poorly fitted or top-dose-only effect, or another doubt; inactive = no such curve, though single readings can be large or run the other way.

SMILES	Pf growth 96h	Pf growth 48h	NS1 function inh	CHX counter	Shiga inhibitor
CCc1c(C)nc(N)n2c(SCC(=O)N3CCN(c4ccccc4F)CC3)nnc12	-3.2%	0.8%	2.9%	-4.5	-8.0
COc1ccc(C(CNC(=O)C(CCSC)NC(=O)c2ccccc2Cl)N2CCCCC2)cc1 (centres undefined)	?	7.38µM*	nt	nt	nt
CC(=O)Nc1ccc(NC(=O)CSc2nnnn2-c2ccc3c(c2)OCCO3)cc1	?	0.0%	?	9.9	-3.5
COc1cccc(-c2nnn(CC(=O)N(CC(C)C)C3CCS(=O)(=O)C3)n2)c1 (centres undefined)	-0.1%	-1.5%	nt	nt	nt
COc1ccc([C@@H]2[C@@H]3C(=O)N(C(C)(C)C)C(=O)[C@@H]3[C@]3(Cc4ccc(Cl)cc4)C(=O)N(c4ccc(Br)cc4)C(=O)N23)cc1	?	?	25.7%	2.1	14.5
Cc1ccsc1/C=N/NC(=O)c1sccc1C	107.5%	67.9%	-11.6%	53.5*	94.7*
CC(=O)OCCN1C(=O)c2c(C)nc3ccc(S(=O)(=O)N4CCOCC4)cc3c2C1=O	nt	nt	nt	-2.2	-2.4
O=c1c2ccccc2nnn1CSc1ccc2c(c1)OCCO2	i	153.9%	-47.8%	52.3*	26.4*
CC(=O)c1ccc(Nc2nc(=O)c3cccnc3s2)cc1	nt	36.9%	4.5%	39.2*	70.0*
COc1ccc(-c2csc(NC(=O)CCNC(=O)c3ccco3)n2)cc1OC	?	11.7µM*	nt	nt	nt
CC(C(=O)O)c1ccc2c(c1)Cc1cccnc1O2 (centres undefined)	1.51µM*	-7.4%	nt	nt	nt
CC(C)CNc1nc(N)c([N+](=O)[O-])c(N2CCCCCC2)n1	10.4µM*	?	-92.4%	-3.6	0.8
COC(=O)c1ccc(COc2ccccc2/C=C(\C#N)C(=O)Nc2ccc(C)cc2)cc1	19.4%	65.9%	3.8%	86.6*	99.4*
Cc1cccc(N(Cc2ccccc2)C(=O)c2ccc(F)c(S(=O)(=O)N3CCOCC3)c2)c1	11.7µM*	11.7µM*	nt	nt	nt
CC(=O)/C(=N/Nc1ccccc1C)N1CCOCC1	44.8%	47.4%	-3.2%	-4.3	-11.3
CN(CCC#N)C(=O)c1cc2c(s1)-c1ccccc1SC2	165.1%	152.6%	-1.7%	51.7*	80.6*
Cc1ccc(NC(=O)CN2C(=O)NC3(CCc4ccccc43)C2=O)cc1S(=O)(=O)N1CCCCC1 (centres undefined)	?	-29.3%	nt	nt	nt
CCN(CC(=O)Nc1ccc2c(c1)OCCO2)C(=O)c1cc(=O)[nH]c2ccccc12	6.7%	-1.1%	nt	nt	nt
COc1ccc(S(=O)(=O)N2CCN(C(=O)COc3ccc4c(C)cc(=O)oc4c3)CC2)cc1	4.65µM*	?	3.1%	-5.4	-18.8
O=[N+]([O-])c1ccc(S(=O)(=O)NCCN2CCOCC2)cc1	19.5%	-25.2%	4.8%	2.2	51.0*
OC(CNCCc1ccc(Cl)cc1)COc1cc(Cl)ccc1Cl (centres undefined)	?	?	-3.6%	-0.9	-2.4
Cn1c(N)c(C(=O)COC(=O)c2ccc(Cl)c(S(=O)(=O)N3CCCC3)c2)c(=O)n(C)c1=O	?	8.28µM*	3.7%	7.3	-4.5
O=C(COC(=O)CNC(=O)c1ccc(-c2ccccc2)cc1)NCc1ccco1	-5.1%	-3.0%	nt	3.6	29.6
CCN(CC)S(=O)(=O)c1ccc(OC)c(NC(=O)CSc2ccccc2)c1	?	-15.8%	-0.4%	-1.8	7.0
CC(=O)Nc1ccc(S(=O)(=O)N2CCN=C2SCc2ccc(C)cc2)cc1	53.0%	44.8%	-12.0%	49.5*	88.2*
SMILES	Pf growth 96h	Pf growth 48h	NS1 function inh	CHX counter	Shiga inhibitor
CCN(CC)c1ccc(NC(=O)CN2CCN(CC(=O)Nc3ccc(F)cc3)CC2)cc1	2.62µM*	?	-1.2%	-3.2	-16.6
C=CCNC(=S)Nc1cccc2ccccc12	0.7%	5.7%	-20.9%	4.4	17.4
CCCCCC1(C(=O)OCC)CC(CSC(=N)N)OC1=O (centres undefined)	86.1%	-27.1%	0.1%	-2.4	-4.7
CCOC(=O)c1cc[nH]c1C	?	2.1%	nt	10.6	11.7
Cc1ccc(NS(=O)(=O)c2cc(NC(=O)c3cc4c(s3)CCCC4)ccc2C)c(C)c1	10.4µM*	?	7.7%	-1.8	22.3
O=C1Nc2ccc(Br)cc2C1(O)c1ccccc1 (centres undefined)	?	6.57µM*	-1.0%	-0.8	-10.9
COc1cc(NC(=O)c2cc(-c3ccc4c(c3)OCO4)on2)cc(OC)c1OC	?	1.4%	4.7%	-4.4	25.7
COc1ccc(S(=O)(=O)N2CCN(CC(=O)Nc3cccc(OC)c3)CC2)cc1	13.1µM*	-12.1%	-28.5%	7.4	19.9
O=S(=O)(c1cccc(F)c1)N1CCN(C(=S)NCc2ccccc2)CC1	?	3.7µM*	nt	-1.8	-12.1
CCc1c(C)[nH]c2ccc(C)cc2c1=O	12.9%	1.65µM*	-11.3%	21.9*	45.4*
Nc1nonc1N/N=C\c1ccccc1	25.2%	21.4%	5.8%	-4.7	4.7
CCOC(=O)C1=C(O)/C(=C/c2ccc(-c3ccccc3C(=O)O)o2)SC1=Nc1ccc(C)cc1	0.928µM*	?	-64.9%	-2.0	-5.9
COc1ccc(/C=N/Nc2ccc(C(=O)O)cc2)c(OC)c1OC	?	-10.7%	-2.1%	47.2*	79.9*
Cn1ccnc1SCC(=O)c1ccc([N+](=O)[O-])cc1	?	10.2%	4.1%	-2.0	22.1
COC(=O)C(CCSC)NC(=O)C(NC(=O)C1CCC(C)CC1)C(C)C (centres undefined)	2.33µM*	18.3%	-8.4%	-5.0	-5.8
C/C(=N\OC(=O)c1ccc(Cl)cc1)c1sc(-c2ccccc2)nc1C	204.2%	203.8%	-1.4%	19.4	21.9
COc1ccc(CNC(=O)C(CCSC)NC(=O)c2ccco2)cc1 (centres undefined)	26.8%	nt	?	-1.0	-21.8
Clc1ccc(C2=NNC(=NCc3ccc4c(c3)OCO4)SC2)cc1	?	?	?	1.4	26.6
O=C(c1ccc2c(c1)OCO2)N1CCC2(CC1)Oc1ccc(F)cc1C(=O)C21CC(c2cccnc2)=NO1 (centres undefined)	?	?	-4.9%	-3.1	-0.6
NNC(=O)c1cccc(Cn2cc(Br)c([N+](=O)[O-])n2)c1	-15.4%	?	6.5%	2.5	-4.1
CN(C)C(=O)CSc1nnc([C@H](Cc2c[nH]c3ccccc23)NC(=O)OC(C)(C)C)o1	-11.2%	?	-4.7%	-3.7	0.6
COc1cccc(C2(c3cccc(OC)c3)CC2C(=O)Nc2cccc3ccccc23)c1 (centres undefined)	5.22µM*	9.28µM*	7.3%	8.3	0.0
CCCC(=O)N=C1SC2CS(=O)(=O)CC2N1c1ccc(-c2nc3ccc(C)cc3s2)cc1 (centres undefined)	93.7%	158.3%	15.0%	43.6*	106.1*
COC(=O)c1c(C)oc(C)c1S(=O)(=O)NCc1ccco1	12.4%	25.3%	1.3%	-2.5	-2.7
C#CCOC(=O)CCCNc1ccc([N+](=O)[O-])cc1[N+](=O)[O-]	?	21.0%	0.8%	-2.7	-13.8
SMILES	Pf growth 96h	Pf growth 48h	NS1 function inh	CHX counter	Shiga inhibitor
COCC(=O)/C=C1\Sc2ccccc2N1C	8.6%	28.0%	0.5%	6.8	18.2
CC(=O)N[C@H]1CSSC[C@@H](C(=O)N2CCC[C@H]2C(=O)N2CCC[C@H]2C(=O)N[C@@H](CCCCN)C(=O)N[C@@H](CC(=O)O)C(N)=O)NC(=O)CNC(=O)[C@H](Cc2c[nH]c3ccccc23)NC(=O)[C@H](CCCNC(=N)N)NC(=O)[C@@H](Cc2ccc(Cl)c(Cl)c2)NC(=O)[C@H](Cc2cnc[nH]2)NC(=O)[C@H](CCC(=O)O)NC1=O	nt	nt	nt	-7.4	-9.2
COc1ccc(NC(=O)c2sc3nc(N4CCCC4)c4c(c3c2N)CC(C)(C)OC4)cc1	11.7µM*	13.1µM*	13.4%	-1.5	-2.9
Cc1ccc(S(=O)(=O)N2CCCCC2)cc1C(=O)NCCc1ccccc1	?	?	8.8%	1.6	-15.8
COc1cc(/C=N/N2CCN(Cc3ccc(C)cc3)CC2)cc(OC)c1O	20.4%	16.8%	21.4%	-2.3	-1.1
O=C(/C=C/NNC(=O)c1ccc(Br)cc1)c1ccccc1	?	nt	-22.3%	32.4*	83.9*
Oc1ccc(/C=N/NC(=S)NCC2CCCO2)cc1 (centres undefined)	21.5%	nt	25.3%	1.0	-6.2
